Source: PubChem BioAssay
Calls of active or inactive are those of the source. Unless noted, the rule behind the calls is not given here.

Experiments:
[1] = tested on: Wnt5a (protein binding on small-molecule microarray); assay: Wnt5a binders on small-molecule microarray, primary screen, biophysical, 635/667 nm fluorescence (AID 1142); conditions: 635 nm fluorescence, higher = more signal;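 note: fluorescence read at 667 nm with signal to noise per printed feature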
[2] = cell viability in Huh7 cells, primary screen, cytotoxicity control for HCV replication inhibitor project, CellTiter-Glo luminescence, basal, 48 h (AID 1143); conditions: Huh7 HCV replicon, higher = more signal, called active from +8 up or from −8 down;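 note: Huh7 hepatoma cells carrying a hepatitis C replication reporter with no stimulus; test concentration not given here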
[3] = P. aeruginosa biofilm formation inhibitors, primary screen, PAO1 strain, BacTiter-Glo luminescence, LB-PBS (AID 1144); conditions: 12 h, higher = more signal
[4] = CREB reporter modulators without forskolin, primary screen, cell-based, PC12, CRE-LacZ reporter, unstimulated (AID 1145); conditions: no forskolin, luminescence, 4.5 h, higher = more signal, called active from +8 up or from −8 down
[5] = CREB reporter modulators under forskolin, primary screen, cell-based, PC12, CRE-LacZ reporter, forskolin-stimulated (AID 1146); conditions: luminescence, 4.5 h, higher = more signal, called active from +8 up or from −8 down;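 note: PC12 cells with 6xCRE LacZ reporter stimulated by forskolin 10 µM; beta-galactosidase reporter signal reflecting CREB driven transcription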
[6] = biological target: Streptavidin (Streptomyces avidinii) (UniProt P22629); assay: streptavidin binders on small-molecule microarray, primary screen, artefact control for SMM compound annotation, biophysical, 635/667 nm fluorescence (AID 1147); conditions: streptavidin binding, higher = more signal;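 note: signal reflects streptavidin binding to arrayed compounds as a control protein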
[7] = small-molecule binders of probe aInhba, primary screen, biochemical, small-molecule microarray, 635/667 nm fluorescence (AID 1148); conditions: higher = more signal;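 note: score merges 667nm spot fluorescence with signal-to-noise for antibody binding to printed compounds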
Torsin-1A (Homo sapiens) [8] = biological target: Torsin-1A (Homo sapiens) (UniProt O14656); assay: torsin A binders from cell lysate, primary screen, small-molecule microarray, wild-type, 635/667 nm (AID 1149); conditions: COS7 hTOR1A-WT lysate, 635 nm fluorescence, higher = more signal
Torsin-1A (Homo sapiens) [9] = biological target: Torsin-1A (Homo sapiens) (UniProt O14656); assay: small-molecule binders of mutant TOR1A in lysate, primary screen, cell lysate, small-molecule microarray, COS7 lysate, 635/667 nm fluorescence (AID 1150); conditions: COS7 hTOR1A mutant lysate, 635 nm fluorescence, higher = more signal;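 note: score pools 667 nm emission and signal to noise measuring lysate protein binding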
[10] = tested on: Sonic hedgehog protein (Shh); assay: small-molecule binders of Shh protein, primary screen, biochemical, small-molecule microarray, 635/667 nm fluorescence (AID 1151); conditions: small-molecule microarray binding, 635 nm fluorescence; higher = more signal;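 note: Shh protein binding to compounds spotted on small-molecule microarray slides; score combines spot fluorescence intensity with signal-to-noise across triplicate slides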
[11] = E. coli DRC41 culture turbidity changes, primary screen, E. coli filamentation inducer project, strain DRC41, OD650, 48 h (AID 1152);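 note: E. coli MC1000 strain DRC41 lacking acrAB efflux pump and sulA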; conditions: E. coli DRC41 (acrAB sulA), higher = more signal, called active from +8 up or from −8 down
[12] = small-molecule binders of probe aLefty1, primary screen, biochemical, small-molecule microarray, 635/667 nm fluorescence (AID 1153); conditions: higher = more signal;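 note: score merges spot fluorescence with signal-to-noise ratio from the scanned slide images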
[13] = PSAC antagonists in infected red cells, primary screen, cell-based, P. falciparum Indochina, OD700, 1 h (AID 1154); conditions: P. falciparum Indochina infected RBC osmotic lysis, higher = more signal, called active from +8 up or from −8 down
[14] = PSAC antagonists in infected red cells, primary screen, cell-based, P. falciparum Indochina, OD700, 2 h (AID 1155);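 note: lysis reports solute entry through the parasite surface anion channel PSAC; channel blockers reduce lysis of infected cells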; conditions: P. falciparum Indochina infected erythrocytes, osmotic lysis OD700; higher = more signal, called active from +8 up or from −8 down
[15] = osmotic lysis modulators in infected erythrocytes, primary screen, PSAC antagonist project, cell-based, P. falciparum Indochina, OD700, 3 h (AID 1156); conditions: higher = more signal, called active from +8 up or from −8 down
[16] = PSAC antagonists in infected red cells, primary screen, cell-based, P. falciparum Indochina, OD700, 18 h (AID 1157); conditions: P. falciparum Indochina infected erythrocytes, osmotic lysis OD700, 18 h; higher = more signal, called active from +8 up or from −8 down
[17] = modulators of S6 phosphorylation in cells, primary screen, cell-based, A549, cytoblot, luminescence, serum-stimulated (AID 1158); conditions: A549 phospho-S6 cytoblot, 5 h, higher = more signal;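 note: serum-stimulated A549 lung adenocarcinoma cells; signal is phosphorylated S6 detected by cytoblot immunostaining with HRP secondary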
[18] = biological target: NADPH oxidase 2 (Homo sapiens) (UniProt P04839); assay: NOX2-dependent H2O2 signal modulators, primary screen, NOX inhibitor project, cell-based, HEK293-NOX2, PMA-stimulated, Amplex Red fluorescence (AID 1159); conditions: 45 min, higher = more signal, called active from +8 up or from −8 down; note: test concentration not given here
[19] = biological target: NADPH oxidase 4 (Homo sapiens) (UniProt Q9NPH5); assay: NOX4-dependent H2O2 signal modulators, primary screen, NOX inhibitor project, cell-based, HEK293-NOX4, tetracycline-induced, Amplex Red fluorescence (AID 1160); conditions: 45 min, higher = more signal, called active from +8 up or from −8 down
[20] = biological target: NADPH oxidase 5 (Homo sapiens) (UniProt Q96PH1); assay: NOX5-dependent H2O2 signal modulators, primary screen, NOX inhibitor project, cell-based, HEK293-NOX5, Amplex Red fluorescence (AID 1161); conditions: HEK293-NOX5, ionomycin, 45 min, higher = more signal
Sequence of NADPH oxidase 5 (Homo sapiens) (Q96PH1 whole entry, looked up): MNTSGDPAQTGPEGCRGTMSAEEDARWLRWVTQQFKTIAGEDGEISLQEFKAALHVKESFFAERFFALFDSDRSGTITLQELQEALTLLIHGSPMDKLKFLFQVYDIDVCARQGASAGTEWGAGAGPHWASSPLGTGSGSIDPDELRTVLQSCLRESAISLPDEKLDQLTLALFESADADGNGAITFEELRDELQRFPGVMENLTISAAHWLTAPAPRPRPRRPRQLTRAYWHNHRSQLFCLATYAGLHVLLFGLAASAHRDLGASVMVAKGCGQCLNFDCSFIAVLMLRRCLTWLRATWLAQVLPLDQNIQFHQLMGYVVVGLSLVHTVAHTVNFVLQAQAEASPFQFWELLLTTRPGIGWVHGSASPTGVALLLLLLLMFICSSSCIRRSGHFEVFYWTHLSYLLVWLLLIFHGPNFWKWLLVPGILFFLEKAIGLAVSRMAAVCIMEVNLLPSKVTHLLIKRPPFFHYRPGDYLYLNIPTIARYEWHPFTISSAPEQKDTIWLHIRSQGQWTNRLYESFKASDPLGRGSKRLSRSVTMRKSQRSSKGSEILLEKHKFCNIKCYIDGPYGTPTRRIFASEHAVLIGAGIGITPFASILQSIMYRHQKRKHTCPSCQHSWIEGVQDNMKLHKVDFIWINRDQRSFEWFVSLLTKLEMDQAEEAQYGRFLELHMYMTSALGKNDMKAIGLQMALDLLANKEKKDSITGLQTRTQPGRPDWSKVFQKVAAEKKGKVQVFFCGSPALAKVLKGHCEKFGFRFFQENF

Sequence of NADPH oxidase 2 (Homo sapiens) (P04839 whole entry, looked up): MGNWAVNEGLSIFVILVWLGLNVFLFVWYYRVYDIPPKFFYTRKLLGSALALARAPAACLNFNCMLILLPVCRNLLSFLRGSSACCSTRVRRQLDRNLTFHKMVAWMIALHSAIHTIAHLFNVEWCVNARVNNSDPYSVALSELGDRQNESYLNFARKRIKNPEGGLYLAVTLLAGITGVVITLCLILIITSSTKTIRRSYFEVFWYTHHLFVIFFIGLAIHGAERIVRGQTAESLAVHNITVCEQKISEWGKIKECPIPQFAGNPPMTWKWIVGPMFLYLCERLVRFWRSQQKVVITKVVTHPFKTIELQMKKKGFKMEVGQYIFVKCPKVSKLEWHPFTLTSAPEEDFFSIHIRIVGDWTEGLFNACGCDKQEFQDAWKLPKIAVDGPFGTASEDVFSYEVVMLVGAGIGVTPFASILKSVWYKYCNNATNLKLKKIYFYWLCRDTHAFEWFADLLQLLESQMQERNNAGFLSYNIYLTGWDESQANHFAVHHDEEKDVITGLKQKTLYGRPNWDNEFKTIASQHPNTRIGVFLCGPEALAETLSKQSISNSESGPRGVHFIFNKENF
Sequence of Streptavidin (Streptomyces avidinii) (P22629 whole entry, looked up): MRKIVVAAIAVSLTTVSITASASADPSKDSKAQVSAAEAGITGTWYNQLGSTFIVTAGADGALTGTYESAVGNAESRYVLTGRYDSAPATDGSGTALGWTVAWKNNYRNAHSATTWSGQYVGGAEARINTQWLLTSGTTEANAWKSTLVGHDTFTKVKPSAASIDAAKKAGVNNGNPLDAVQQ
Sequence of Torsin-1A (Homo sapiens) (O14656 whole entry, looked up): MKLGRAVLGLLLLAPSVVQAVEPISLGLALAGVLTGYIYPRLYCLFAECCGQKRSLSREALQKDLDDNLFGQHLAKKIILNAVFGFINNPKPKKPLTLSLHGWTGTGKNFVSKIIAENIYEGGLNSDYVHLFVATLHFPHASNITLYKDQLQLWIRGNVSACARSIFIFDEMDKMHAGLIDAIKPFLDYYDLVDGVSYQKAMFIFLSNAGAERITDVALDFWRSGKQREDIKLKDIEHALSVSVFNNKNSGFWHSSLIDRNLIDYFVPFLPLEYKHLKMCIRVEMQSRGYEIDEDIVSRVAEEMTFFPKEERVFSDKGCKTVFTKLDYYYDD
Sequence of NADPH oxidase 4 (Homo sapiens) (Q9NPH5 whole entry, looked up): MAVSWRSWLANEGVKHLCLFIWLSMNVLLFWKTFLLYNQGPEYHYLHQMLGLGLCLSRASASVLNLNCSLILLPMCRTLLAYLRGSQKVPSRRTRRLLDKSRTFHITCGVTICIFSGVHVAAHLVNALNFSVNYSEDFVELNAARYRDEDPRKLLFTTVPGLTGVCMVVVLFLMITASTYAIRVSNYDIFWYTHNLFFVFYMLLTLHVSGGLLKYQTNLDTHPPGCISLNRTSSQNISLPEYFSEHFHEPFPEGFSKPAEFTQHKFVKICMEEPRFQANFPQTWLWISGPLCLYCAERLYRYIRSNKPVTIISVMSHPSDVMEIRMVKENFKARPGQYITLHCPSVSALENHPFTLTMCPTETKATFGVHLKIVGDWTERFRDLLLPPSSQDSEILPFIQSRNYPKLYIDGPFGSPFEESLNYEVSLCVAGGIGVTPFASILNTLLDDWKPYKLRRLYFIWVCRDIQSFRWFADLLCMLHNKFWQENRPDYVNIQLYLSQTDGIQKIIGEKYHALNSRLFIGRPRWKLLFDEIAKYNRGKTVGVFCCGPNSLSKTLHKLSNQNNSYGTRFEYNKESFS

Structure (SMILES) | composite z-score [1] | z-score [2] | z-score [3] | z-score [4] | z-score [5] | composite z-score [6] | composite z-score [7] | composite z-score (Torsin-1A (Homo sapiens) [8]) | composite z-score (Torsin-1A (Homo sapiens) [9]) | composite z-score [10] | z-score [11] | composite z-score [12] | z-score [13] | z-score [14] | z-score [15] | z-score [16] | z-score [17] | z-score [18] | z-score [19] | z-score [20]
COCCOC(=O)N1C(=O)[C@@]2(c3cc(C#CC4(O)CCCCCC4)ccc31)[C@H](C(=O)N1CCN(c3ncccn3)CC1)[C@H]1C(=O)O[C@H](c3ccccc3)[C@H](c3ccccc3)N1[C@@H]2c1ccc(O)cc1 | 0.521 | -1.45 (inactive) | 0.148 (inactive) | -0.375 (inactive) | 0.505 (inactive) | -0.0314 | 0.0982 | 0.553 | 0.432 | 0.481 | 0.923 (inactive) | 0.63 | 0.71 (inactive) | 0.566 (inactive) | 0.991 (inactive) | 0.613 (inactive) | 0.274 | 1.43 (inactive) | -1.31 (inactive) | 1.49
CC(C)C(CO)N1C(=O)[C@@H]2[C@H]3C(=O)OCC=C[C@H]3OC23C=CCN(CCN2CCOCC2)C(=O)[C@@H]13 (stereo not given in full) | -0.406 | 0.29 (inactive) | 2.66 (inactive) | 1.01 (inactive) | 1.25 (inactive) | -0.38 | -0.128 | -0.412 | 0.743 | 1.73 | -0.706 (inactive) | -0.263 | 0.897 (inactive) | -0.136 (inactive) | 0.675 (inactive) | 0.0875 (inactive) | -0.679 | 1.26 (inactive) | 0.258 (inactive) | 2.02
O=C(O)[C@@]1(Cc2ccccc2)COC(c2ccc(OCCCO)cc2)=N1 | 0.0416 | 0.621 (inactive) | 0.498 (inactive) | -0.277 (inactive) | 0.0685 (inactive) | -0.345 | -0.252 | -0.162 | 1.52 | -0.555 | 0.532 (inactive) | -0.0573 | 1.36 (inactive) | -0.166 (inactive) | 0.619 (inactive) | 0.295 (inactive) | -0.521 | -0.0643 (inactive) | 0.432 (inactive) | 0.237
NCCCCCCNC(=O)[C@H]1C[C@H]2C(=O)N3CCC[C@H]3C(=O)N2[C@H]1c1ccc(O)cc1 | 0.214 | -0.734 (inactive) | 0.131 (inactive) | 0.0084 (inactive) | -0.27 (inactive) | 0.0381 | 0.0047 | 0.624 | 0.553 | 1.86 | -0.247 (inactive) | -0.19 | 1.55 (inactive) | 0.507 (inactive) | 0.403 (inactive) | 0.253 (inactive) | 0.648 | -0.019 (inactive) | 0.901 (inactive) | 0.386
C=CCOC(=O)[C@@H]1[C@H]2C(=O)O[C@H](c3ccccc3)[C@H](c3ccccc3)N2[C@H](c2ccc(OCCOC(=O)[C@H]3C[C@H]4C(=O)N[C@@H](Cc5ccccc5)C(=O)N4[C@H]3c3cccc(OCCO)c3)cc2)[C@@]12C(=O)Nc1ccc(I)cc12 | 0.776 | -0.467 (inactive) | -0.787 (inactive) | 6.98 (inactive) | 11.6 (active) | 0.502 | 0.294 | 0.787 | 0.959 | 2.02 | -0.804 (inactive) | 0.403 | 1.94 (inactive) | 1.79 (inactive) | -1.66 (inactive) | 0.619 (inactive) | 0.652 | 2.21 (inactive) | 0.45 (inactive) | 1.98
[N-]=[N+]=NCc1ccccc1[C@H]1OC(c2ccc(OCCCO)cc2)=N[C@@]1(Cc1ccccc1N=[N+]=[N-])C(=O)NCCN1CCOCC1 | 0.853 | -2.28 (inactive) | 0.28 (inactive) | 0.162 (inactive) | -0.542 (inactive) | 1.37 | 0.0657 | -0.161 | 1.04 | 0.271 | 0.0417 (inactive) | 0.194 | 24.7 (active) | 16.2 (active) | 1.7 (inactive) | 1.85 (inactive) | -0.0338 | -0.753 (inactive) | -0.358 (inactive) | 1.41
C=CCC(OC(C)=O)[C@@H]1[C@@H](N(Cc2ccc(-c3ccccc3)cc2)C(=O)c2cccc3ccccc23)c2cc(OCCCO)ccc2N1C(=O)c1ccc2ccccc2n1 (stereo not given in full) | 0.0553 | -1.48 (inactive) | 0.321 (inactive) | 1.76 (inactive) | -0.505 (inactive) | 0.306 | 0.237 | 0.258 | 0.0374 | 0.0754 | 0.214 (inactive) | 0.123 | 1.01 (inactive) | 0.569 (inactive) | -0.745 (inactive) | 0.357 (inactive) | 0.332 | 0.772 (inactive) | -0.294 (inactive) | -3.7
COCCOC(=O)N1C(=O)[C@@]2(c3cc(C#CCNC(N)=O)ccc31)[C@H](C(=O)N1CCCCCCC1)[C@H]1C(=O)O[C@H](c3ccccc3)[C@H](c3ccccc3)N1[C@@H]2c1ccc(OCCO)cc1 | 0.0855 | -0.897 (inactive) | -1.52 (inactive) | 0.22 (inactive) | -0.311 (inactive) | 0.32 | 0.232 | 0.0121 | 0.145 | 0.438 | 0.0904 (inactive) | 0.174 | 4.45 (inactive) | 1.89 (inactive) | 1.99 (inactive) | 1.25 (inactive) | 0.437 | 1.53 (inactive) | 1.25 (inactive) | 0.0911
